For assay [1], the system named is WEE1. As to conditions: Compound Concentration (nM):1000.
Assay [2] relates to WEE2. As to conditions: Compound Concentration (nM):1000.
The subject of assay [3] is WNK1. As to conditions: Compound Concentration (nM):1000.
In assay [4] the test system is WNK2. As to conditions: Compound Concentration (nM):1000.
The subject of assay [5] is WNK3. As to conditions: Compound Concentration (nM):1000.
For assay [6], the system named is WNK4. As to conditions: Compound Concentration (nM):1000.
In assay [7] the test system is T1, YANK1.
T1 construct: gene STK32A
As to conditions: Compound Concentration (nM):1000.

Assay [8] concerns T2, YANK2.
T2 construct: gene STK32B
As to conditions: Compound Concentration (nM):1000.

Assay [9] relates to T3, YANK3.
T3 construct: gene STK32C
As to conditions: Compound Concentration (nM):1000.

The subject of assay [10] is T4, YES.
T4 construct: gene YES1
As to conditions: Compound Concentration (nM):1000.

The subject of assay [11] is T5, YSK1.
T5 construct: gene STK25
As to conditions: Compound Concentration (nM):1000.

Assay [12] concerns T6, YSK4.
T6 construct: gene MAP3K19
As to conditions: Compound Concentration (nM):1000.

Assay [13] has as its system ZAK. As to conditions: Compound Concentration (nM):1000.
Assay [14] concerns ZAP70. As to conditions: Compound Concentration (nM):1000.
The subject of assay [15] is T7, p38-alpha.
T7 construct: gene MAPK14
As to conditions: Compound Concentration (nM):1000.

Assay [16] relates to T8, p38-beta.
T8 construct: gene MAPK11
As to conditions: Compound Concentration (nM):1000.

The test system of assay [17] is T9, p38-delta.
T9 construct: gene MAPK13
As to conditions: Compound Concentration (nM):1000.

The subject of assay [18] is T10, p38-gamma.
T10 construct: gene MAPK12
As to conditions: Compound Concentration (nM):1000.

Assay [19] concerns ABL1.
Assay [20] deals with ACK1.
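For Percent Control in this document: KINOMEscan scanMAX binding as percent activity remaining versus control; lower means stronger binding.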

With `COc1cc2ncnc(Nc3ccc4c(cnn4Cc4ccccc4)c3)c2cc1OC.Cl` [GW282449A], the “Percent Control” value in [1] is 100%; in [2], 100%; in assay [3], 94%; in assay [4] it was 100%; in assay [5] it was 100%; in assay [6], 100%. The “Percent Control” value in [7] was 100%; in assay [8] it was 100%; in assay [9], 100%; in [10], 67%; in [11], 89%; in [12], 98%. The “Percent Control” value in assay [13], in [14], in assay [15], in assay [16], in assay [17] and in assay [18] was 100% in each case.

For `CN(C)c1cc2c(Nc3ccc4c(cnn4Cc4ccccc4)c3)ncnc2cn1` [GW282974X], the “Percent Control” value in assay [1] is 83%; in assay [2], 72%; in [3], 100%; in assay [4] it was 100%; in [5], 100%; in assay [6] it was 91%. For the same compound, the “Percent Control” value in assay [7] is 100%; in [8], 100%; in assay [9], 100%; in assay [10], 67%; in assay [11] it was 83%; in assay [12], 90%. Moreover, the “Percent Control” value was 90% in assay [13]; 83% in assay [14]; 100% in assay [15]; 100% in assay [16]; 99% in [17]; 100% in assay [18].

On to `O=C(Nc1n[nH]c2nc(-c3ccc(O)cc3)c(Br)cc12)C1CC1` [SB-725317], for which the “Percent Control” value in [1] was 100%; in assay [2], 100%; in assay [3], 84%; in [4] it was 98%; in assay [5] it was 100%; in assay [6] it was 98%. For the same compound, the “Percent Control” value in assay [7] was 100%; in assay [8], 100%; in assay [9], 100%; in assay [10] it was 100%; in assay [11] it was 79%; in assay [12], 4.3%. In addition, the “Percent Control” value in assay [13] is 100%; in [14] it was 100%; in assay [15] it was 100%; in assay [16], 74%; in assay [17], 100%; in assay [18] it was 81%.

Take `CN(C)CCNC(=O)Nc1ccc(N(C)c2ccnc(Nc3ccc(CS(C)(=O)=O)cc3)n2)cc1.Cl` [GW830900A]: the “Percent Control” value in [1] was 94%; in assay [2], 88%; in assay [3], 92%; in [4] it was 64%; in assay [5] it was 99%; in assay [6], 100%. Also, the “Percent Control” value in assay [7] was 68%; in [8], 100%; in assay [9], 100%; in assay [10], 77%; in assay [11], 100%; in [12], 12%. The “Percent Control” value in [13] was 100%; in assay [14] it was 90%; in assay [15], 99%; in assay [16], 100%; in assay [17], 99%; in assay [18], 100%.

In the case of `CC1=C(C(=O)Nc2ccc3[nH]ncc3c2)C(c2ccc(Cl)c(Cl)c2)CC(=O)N1` (centres unmarked) [GSK299115A], the “Percent Control” value in assay [1] is 84%; in assay [2], 73%; in assay [3] it was 95%; in assay [4] it was 100%; in [5] it was 69%; in assay [6], 82%. The “Percent Control” value was 93% in assay [7]; 82% in assay [8]; 99% in assay [9]; 81% in assay [10]; 67% in assay [11]; 64% in [12]. The “Percent Control” value in assay [13], in assay [14], in assay [15], in [16], in [17] and in assay [18] was 100% throughout.

For the compound `COc1ccccc1-c1cc(/C=C2\C(=O)Nc3ncc(Br)cc32)cc(Br)c1O` [GW442130X], the “Percent Control” value was 100% in [1]; 100% in assay [2]; 100% in [3]; 100% in assay [4]; 98% in assay [5]; 100% in assay [6]. Also, the “Percent Control” value is 92% in [7]; 94% in [8]; 100% in assay [9]; 100% in assay [10]; 99% in assay [11]; 98% in assay [12]. In addition, the “Percent Control” value was 100% in assay [13]; 100% in assay [14]; 100% in [15]; 92% in assay [16]; 67% in assay [17]; 57% in assay [18].

On to `CCn1c(-c2nonc2N)nc2c(C#CC(C)(C)O)nc(OCCNC)cc21.Cl` [GSK949675], for which the “Percent Control” value in [1] is 92%; in assay [2], 100%; in assay [3], 100%; in assay [4], 100%; in [5] it was 100%; in [6] it was 51%. For the same compound, the “Percent Control” value in assay [7] was 87%; in [8], 89%; in assay [9], 100%; in assay [10], 100%; in assay [11], 89%; in assay [12] it was 0%. Moreover, the “Percent Control” value was 100% in assay [13]; 100% in assay [14]; 100% in assay [15]; 94% in assay [16]; 100% in assay [17]; 84% in assay [18].

As to `CN1C(=O)c2ccccc2N(C)c2nc(Nc3cnn(C4CCNCC4)c3)ncc21` [XMD-17-51], in [19], the Kinases covered result is on record as “ABL1”.

For `NS(=O)(=O)c1ccc(Nc2ncc(-c3ccccc3)o2)cc1` [GW572399X], the “Percent Control” value is 100% in assay [1]; 100% in assay [2]; 89% in [3]; 100% in assay [4]; 100% in [5]; 100% in assay [6]. Also, the “Percent Control” value in assay [7] was 100%; in assay [8] it was 100%; in [9], 100%; in [10], 100%; in assay [11] it was 54%; in assay [12] it was 30%. The “Percent Control” value in [13], in assay [14], in assay [15], in assay [16], in [17] and in assay [18] was 100% throughout.

Take `CN1CCN(C(=O)c2ccc(NC(=O)Nc3ccc(N(C)c4ccnc(Nc5ccc(CS(C)(=O)=O)cc5)n4)cc3)cc2)CC1.Cl` [GW830263A]: the “Percent Control” value is 100% in assay [1]; 99% in assay [2]; 94% in [3]; 67% in assay [4]; 93% in [5]; 100% in assay [6]. Besides, the “Percent Control” value is 68% in [7]; 100% in assay [8]; 100% in [9]; 96% in assay [10]; 83% in assay [11]; 0% in assay [12]. Besides, the “Percent Control” value is 86% in assay [13]; 65% in assay [14]; 83% in assay [15]; 100% in [16]; 100% in [17]; 100% in [18].

In the case of `CNS(=O)(=O)c1ccc(N(C)C)c(Nc2ncnc3cc(OC)c(OC)cc23)c1` [GSK114], in assay [20], the Kinases covered result is reported as “ACK1”.

Regarding `CCc1ccc(Oc2nccc(-c3c(-c4ccc(F)cc4)ncn3C3CCNCC3)n2)cc1` [SB-242719], the “Percent Control” value in [1] is 100%; in [2] it was 100%; in assay [3], 80%; in assay [4], 97%; in assay [5], 89%; in [6] it was 67%. Besides, the “Percent Control” value was 8.8% in assay [7]; 13% in [8]; 32% in assay [9]; 78% in [10]; 100% in assay [11]; 94% in assay [12]. The “Percent Control” value is 84% in assay [13]; 98% in assay [14]; 0.1% in assay [15]; 3% in assay [16]; 100% in assay [17]; 100% in [18].

For the origin of these results see PMC7826789 (International Journal of Molecular Sciences, 2021).
